Results: the supplement of paper PMC11732987, “Enantioselective OTUD7B fragment discovery through chemoproteomics screening and high-throughput optimisation” (Communications Chemistry, 2025)

What was measured:
Experiment in all cases: log2 ratio of Biotin-Ahx-Ub-VS probe labelling (fragment/DMSO); higher = less target engagement (more negative = stronger competition), active = hit call of the paper (q ≤ 0.05, log2 ratio ≤ -1)
Conditions in all cases: compound concentration: 200 uM; treatment time: 3 h
USP19 = biological target: T1, USP19 (UniProt O94966)
T1 sequence (whole entry): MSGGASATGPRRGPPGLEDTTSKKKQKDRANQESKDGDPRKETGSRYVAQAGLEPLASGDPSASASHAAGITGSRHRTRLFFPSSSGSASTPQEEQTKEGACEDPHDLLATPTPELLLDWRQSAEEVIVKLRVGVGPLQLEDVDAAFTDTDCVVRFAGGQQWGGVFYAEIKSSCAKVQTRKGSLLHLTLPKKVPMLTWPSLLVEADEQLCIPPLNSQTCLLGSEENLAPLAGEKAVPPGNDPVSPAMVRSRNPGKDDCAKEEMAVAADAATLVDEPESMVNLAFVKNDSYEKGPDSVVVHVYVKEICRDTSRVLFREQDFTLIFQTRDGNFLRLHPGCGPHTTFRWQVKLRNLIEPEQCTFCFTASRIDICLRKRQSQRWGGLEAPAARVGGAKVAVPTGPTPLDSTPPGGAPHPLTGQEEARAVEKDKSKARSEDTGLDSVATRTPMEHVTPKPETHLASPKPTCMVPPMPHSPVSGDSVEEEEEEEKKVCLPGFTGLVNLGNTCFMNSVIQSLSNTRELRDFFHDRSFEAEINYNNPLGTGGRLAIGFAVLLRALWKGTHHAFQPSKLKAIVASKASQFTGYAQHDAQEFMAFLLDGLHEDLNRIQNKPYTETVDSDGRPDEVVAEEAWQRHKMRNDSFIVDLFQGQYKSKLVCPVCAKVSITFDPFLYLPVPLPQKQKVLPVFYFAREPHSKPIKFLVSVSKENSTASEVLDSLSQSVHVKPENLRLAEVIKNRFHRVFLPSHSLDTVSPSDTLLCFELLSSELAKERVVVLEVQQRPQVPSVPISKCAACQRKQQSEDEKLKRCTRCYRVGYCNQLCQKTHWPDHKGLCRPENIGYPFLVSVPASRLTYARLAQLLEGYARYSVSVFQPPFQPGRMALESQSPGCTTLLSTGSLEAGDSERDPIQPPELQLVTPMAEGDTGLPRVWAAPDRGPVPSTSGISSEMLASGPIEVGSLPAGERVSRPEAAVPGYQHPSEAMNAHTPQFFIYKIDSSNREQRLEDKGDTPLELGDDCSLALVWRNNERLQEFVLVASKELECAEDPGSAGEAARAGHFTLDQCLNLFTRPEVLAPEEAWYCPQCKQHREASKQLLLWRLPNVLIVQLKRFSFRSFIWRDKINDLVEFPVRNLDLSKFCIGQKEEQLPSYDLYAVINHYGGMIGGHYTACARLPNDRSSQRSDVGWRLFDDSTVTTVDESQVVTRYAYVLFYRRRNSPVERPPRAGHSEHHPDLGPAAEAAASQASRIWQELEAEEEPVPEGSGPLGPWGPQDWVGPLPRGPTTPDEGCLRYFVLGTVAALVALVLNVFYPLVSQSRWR
Outline: (§1)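 Global-median-normalised Spectronaut label-free quantities were compared by unpaired t-test, and values are average log2 ratios of fragment over vehicle. Only proteins with ≥2 unique peptides were used. HEK293T lysate (495 µg per sample) was treated in triplicate with fragment at 200 µM or vehicle for 3 h and then with Biotin-Ahx-Ub-VS at 0.5 µM final for 1 h. Labelled DUBs were then NeutrAvidin-enriched, digested with LysC and trypsin, and run by diaPASEF LC-MS/MS.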

USP22 = biological target: T2, USP22 (UniProt Q9UPT9)
T2 sequence (whole entry): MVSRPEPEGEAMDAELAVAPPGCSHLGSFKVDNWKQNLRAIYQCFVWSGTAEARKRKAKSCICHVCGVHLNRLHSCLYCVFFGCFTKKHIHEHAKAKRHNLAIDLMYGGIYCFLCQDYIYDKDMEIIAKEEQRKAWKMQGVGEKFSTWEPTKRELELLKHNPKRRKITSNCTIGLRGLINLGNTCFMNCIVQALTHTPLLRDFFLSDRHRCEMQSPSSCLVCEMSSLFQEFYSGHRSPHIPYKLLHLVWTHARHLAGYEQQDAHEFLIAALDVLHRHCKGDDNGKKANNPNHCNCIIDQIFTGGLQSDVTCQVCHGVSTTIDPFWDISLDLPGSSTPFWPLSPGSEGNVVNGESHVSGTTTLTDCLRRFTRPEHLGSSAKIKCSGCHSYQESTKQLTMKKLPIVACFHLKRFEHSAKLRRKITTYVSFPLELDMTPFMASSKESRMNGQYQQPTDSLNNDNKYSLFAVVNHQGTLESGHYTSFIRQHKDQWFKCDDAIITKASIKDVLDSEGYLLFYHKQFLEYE
Outline: as §1

USP24 = USP24 (UniProt Q9UPU5)
Outline: as §1

USP25 = biological target: T3, USP25 (UniProt Q9UHP3)
T3 sequence (whole entry): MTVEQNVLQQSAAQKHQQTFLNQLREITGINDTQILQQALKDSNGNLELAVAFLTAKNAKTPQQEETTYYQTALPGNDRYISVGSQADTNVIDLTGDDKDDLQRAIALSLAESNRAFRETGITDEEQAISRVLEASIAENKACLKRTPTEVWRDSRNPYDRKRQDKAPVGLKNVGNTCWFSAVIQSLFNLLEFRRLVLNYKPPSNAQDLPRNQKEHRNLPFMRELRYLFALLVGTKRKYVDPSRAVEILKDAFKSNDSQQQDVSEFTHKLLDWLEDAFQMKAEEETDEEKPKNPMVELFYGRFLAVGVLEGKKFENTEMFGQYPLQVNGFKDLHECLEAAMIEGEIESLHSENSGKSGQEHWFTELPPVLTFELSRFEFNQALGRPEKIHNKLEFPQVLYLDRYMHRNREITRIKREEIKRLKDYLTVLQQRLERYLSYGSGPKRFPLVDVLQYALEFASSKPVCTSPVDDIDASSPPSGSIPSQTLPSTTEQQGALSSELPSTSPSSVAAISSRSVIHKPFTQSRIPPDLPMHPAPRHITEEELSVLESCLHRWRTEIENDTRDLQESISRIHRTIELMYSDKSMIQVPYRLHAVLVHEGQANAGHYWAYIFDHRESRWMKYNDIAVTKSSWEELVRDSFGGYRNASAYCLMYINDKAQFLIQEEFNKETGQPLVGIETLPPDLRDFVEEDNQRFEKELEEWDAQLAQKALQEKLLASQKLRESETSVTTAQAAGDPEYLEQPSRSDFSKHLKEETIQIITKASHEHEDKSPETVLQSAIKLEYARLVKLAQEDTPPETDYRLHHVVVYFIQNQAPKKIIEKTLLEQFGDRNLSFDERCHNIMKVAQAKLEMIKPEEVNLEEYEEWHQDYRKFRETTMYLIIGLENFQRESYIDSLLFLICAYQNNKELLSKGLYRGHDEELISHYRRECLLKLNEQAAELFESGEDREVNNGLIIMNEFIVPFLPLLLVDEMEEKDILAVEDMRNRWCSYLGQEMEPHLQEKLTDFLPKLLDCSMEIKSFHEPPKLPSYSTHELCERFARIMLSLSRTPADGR
Outline: as §1

USP28 = biological target: T4, USP28 (UniProt Q96RU2)
T4 sequence (whole entry): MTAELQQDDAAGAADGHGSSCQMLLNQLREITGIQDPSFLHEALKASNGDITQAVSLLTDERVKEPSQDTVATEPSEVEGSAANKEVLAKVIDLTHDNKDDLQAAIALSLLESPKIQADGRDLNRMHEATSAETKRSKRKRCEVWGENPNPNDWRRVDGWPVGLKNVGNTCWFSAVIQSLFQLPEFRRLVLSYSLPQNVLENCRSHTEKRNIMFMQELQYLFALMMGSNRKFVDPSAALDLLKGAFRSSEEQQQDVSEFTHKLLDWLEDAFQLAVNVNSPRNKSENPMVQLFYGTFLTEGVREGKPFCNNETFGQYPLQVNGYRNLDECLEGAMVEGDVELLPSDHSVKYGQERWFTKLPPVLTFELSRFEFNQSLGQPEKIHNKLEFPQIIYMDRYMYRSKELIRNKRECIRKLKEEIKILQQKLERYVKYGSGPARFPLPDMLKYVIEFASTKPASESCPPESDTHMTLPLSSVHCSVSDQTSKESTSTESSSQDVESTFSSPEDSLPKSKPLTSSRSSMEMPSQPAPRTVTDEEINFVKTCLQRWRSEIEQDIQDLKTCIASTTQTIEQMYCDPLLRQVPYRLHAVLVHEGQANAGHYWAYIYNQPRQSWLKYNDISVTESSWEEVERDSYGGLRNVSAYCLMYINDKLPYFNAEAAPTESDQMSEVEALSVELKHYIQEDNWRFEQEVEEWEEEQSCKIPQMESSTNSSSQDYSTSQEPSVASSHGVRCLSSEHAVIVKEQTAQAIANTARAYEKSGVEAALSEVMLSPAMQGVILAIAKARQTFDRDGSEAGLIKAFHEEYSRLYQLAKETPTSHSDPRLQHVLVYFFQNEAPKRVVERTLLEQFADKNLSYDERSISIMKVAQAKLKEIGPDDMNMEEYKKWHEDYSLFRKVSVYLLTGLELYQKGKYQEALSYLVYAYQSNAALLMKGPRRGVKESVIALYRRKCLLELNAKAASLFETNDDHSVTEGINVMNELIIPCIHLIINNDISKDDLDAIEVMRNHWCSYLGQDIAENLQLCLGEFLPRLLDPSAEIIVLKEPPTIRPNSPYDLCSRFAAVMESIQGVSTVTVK
Outline: as §1

Measured: log2 ratio of Biotin-Ahx-Ub-VS probe labelling

Sequence of USP24 (Q9UPU5 whole entry): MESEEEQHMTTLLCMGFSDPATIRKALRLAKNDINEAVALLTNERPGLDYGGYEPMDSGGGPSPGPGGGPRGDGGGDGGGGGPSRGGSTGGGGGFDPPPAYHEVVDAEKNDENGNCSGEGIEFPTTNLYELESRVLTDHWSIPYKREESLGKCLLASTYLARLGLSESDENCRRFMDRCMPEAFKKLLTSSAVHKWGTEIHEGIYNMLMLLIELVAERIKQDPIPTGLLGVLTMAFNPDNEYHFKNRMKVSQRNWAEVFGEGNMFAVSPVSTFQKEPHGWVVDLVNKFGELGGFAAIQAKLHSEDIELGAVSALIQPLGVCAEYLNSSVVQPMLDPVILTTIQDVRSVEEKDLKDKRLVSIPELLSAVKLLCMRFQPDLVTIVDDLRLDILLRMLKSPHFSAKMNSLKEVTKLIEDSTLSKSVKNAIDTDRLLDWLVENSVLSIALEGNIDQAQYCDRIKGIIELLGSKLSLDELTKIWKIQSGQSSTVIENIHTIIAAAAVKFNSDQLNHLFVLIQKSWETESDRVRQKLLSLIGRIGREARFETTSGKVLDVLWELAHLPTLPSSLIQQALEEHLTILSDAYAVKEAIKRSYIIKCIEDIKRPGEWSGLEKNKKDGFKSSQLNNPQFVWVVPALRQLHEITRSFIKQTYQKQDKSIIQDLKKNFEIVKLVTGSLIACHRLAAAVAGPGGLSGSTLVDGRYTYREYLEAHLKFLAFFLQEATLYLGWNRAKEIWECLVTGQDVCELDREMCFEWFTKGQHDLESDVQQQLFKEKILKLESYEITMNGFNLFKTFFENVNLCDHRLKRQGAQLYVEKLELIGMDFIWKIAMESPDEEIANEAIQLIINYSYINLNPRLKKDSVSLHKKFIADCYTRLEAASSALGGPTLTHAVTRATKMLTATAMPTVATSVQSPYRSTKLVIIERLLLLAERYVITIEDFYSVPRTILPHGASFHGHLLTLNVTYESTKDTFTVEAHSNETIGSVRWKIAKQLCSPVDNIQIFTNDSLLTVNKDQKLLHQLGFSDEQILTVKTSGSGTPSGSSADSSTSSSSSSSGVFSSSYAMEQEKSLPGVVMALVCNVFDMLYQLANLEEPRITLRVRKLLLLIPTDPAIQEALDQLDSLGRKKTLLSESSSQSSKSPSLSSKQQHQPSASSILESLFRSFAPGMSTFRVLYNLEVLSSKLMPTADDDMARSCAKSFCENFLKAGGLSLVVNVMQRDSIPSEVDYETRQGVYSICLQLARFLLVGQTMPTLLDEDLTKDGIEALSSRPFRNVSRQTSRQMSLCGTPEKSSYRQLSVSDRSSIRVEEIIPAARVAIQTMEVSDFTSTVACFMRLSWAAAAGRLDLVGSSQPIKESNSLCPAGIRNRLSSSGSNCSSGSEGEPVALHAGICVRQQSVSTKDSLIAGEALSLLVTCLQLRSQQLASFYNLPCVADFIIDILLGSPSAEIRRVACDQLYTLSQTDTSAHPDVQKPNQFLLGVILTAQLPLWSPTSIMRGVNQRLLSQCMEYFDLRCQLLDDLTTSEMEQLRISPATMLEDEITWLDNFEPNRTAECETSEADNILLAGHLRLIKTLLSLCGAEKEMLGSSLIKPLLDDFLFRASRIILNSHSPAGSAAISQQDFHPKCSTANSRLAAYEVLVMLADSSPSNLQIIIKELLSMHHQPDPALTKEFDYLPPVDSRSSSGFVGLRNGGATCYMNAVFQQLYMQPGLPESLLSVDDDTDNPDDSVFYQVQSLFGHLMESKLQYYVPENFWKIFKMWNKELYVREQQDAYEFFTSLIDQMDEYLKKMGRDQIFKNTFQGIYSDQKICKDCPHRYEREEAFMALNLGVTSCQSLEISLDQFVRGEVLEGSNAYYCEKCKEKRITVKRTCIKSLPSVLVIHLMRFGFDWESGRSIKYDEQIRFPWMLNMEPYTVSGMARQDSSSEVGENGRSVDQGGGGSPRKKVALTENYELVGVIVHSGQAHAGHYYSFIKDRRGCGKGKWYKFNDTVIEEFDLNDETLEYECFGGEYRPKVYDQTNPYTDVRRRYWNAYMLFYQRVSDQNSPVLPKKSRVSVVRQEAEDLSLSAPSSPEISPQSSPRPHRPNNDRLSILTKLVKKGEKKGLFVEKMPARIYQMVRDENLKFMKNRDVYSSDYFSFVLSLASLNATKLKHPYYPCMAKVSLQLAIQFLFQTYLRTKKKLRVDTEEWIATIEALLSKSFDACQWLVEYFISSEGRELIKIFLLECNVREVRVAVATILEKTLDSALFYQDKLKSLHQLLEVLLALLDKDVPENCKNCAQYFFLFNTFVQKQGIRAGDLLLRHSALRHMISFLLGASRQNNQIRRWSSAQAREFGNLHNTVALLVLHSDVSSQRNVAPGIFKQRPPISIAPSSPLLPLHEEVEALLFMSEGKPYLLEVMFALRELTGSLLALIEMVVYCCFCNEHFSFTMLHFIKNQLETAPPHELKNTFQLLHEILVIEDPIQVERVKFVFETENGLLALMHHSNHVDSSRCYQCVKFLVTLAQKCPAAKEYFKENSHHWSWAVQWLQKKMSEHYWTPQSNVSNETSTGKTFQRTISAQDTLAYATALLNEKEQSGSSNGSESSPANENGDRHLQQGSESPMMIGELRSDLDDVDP

Cc1c(NC(=O)CCl)c(=O)n(-c2ccccc2)n1C
inactive: USP19 -0.181 | USP22 -0.000691 | USP24 -0.125 | USP25 -0.16 | USP28 -0.182
